Source: PubChem BioAssay

These molecules were tested against Albumin (Bos taurus) (UniProt P02769) (assay: bovine serum albumin binders on microarray, profiling panel, artefact control for SMM control protein annotation, biochemical, small-molecule microarray, Alexa647 label, 635/667 nm fluorescence (AID 1118;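 also: score merges 667 nm emission intensity and signal-to-noise per printed compound spot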)). Settings: BSA-A647 binding, fluorescence 635 nm, higher = more signal.
Albumin (Bos taurus), sequence (P02769 whole entry, looked up): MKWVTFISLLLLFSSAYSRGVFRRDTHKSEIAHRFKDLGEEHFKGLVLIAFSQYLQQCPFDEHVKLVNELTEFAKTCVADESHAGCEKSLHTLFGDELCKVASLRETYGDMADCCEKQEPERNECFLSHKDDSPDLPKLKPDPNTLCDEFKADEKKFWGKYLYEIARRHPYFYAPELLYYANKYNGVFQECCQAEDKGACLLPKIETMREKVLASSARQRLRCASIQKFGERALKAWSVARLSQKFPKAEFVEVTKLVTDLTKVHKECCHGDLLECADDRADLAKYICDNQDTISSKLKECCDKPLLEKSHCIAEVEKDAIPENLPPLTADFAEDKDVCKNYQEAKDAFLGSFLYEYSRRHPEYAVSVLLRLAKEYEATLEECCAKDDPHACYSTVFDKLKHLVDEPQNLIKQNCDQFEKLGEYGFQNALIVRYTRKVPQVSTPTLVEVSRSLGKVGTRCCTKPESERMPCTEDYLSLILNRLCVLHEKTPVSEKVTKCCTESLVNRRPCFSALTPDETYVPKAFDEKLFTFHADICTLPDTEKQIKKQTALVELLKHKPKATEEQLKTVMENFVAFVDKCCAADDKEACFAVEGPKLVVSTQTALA

| SMILES | composite z-score |
| --- | --- |
| COCCCNC(=O)[C@@]1(Sc2ccc(C)cc2)CC(=O)N(C2CCCCC2)[C@@H]1c1ccc(CO)cc1I | 0.68 |
| [N-]=[N+]=NCc1ccccc1C[C@]1(C(=O)O)COC(c2ccc(OCCCO)cc2)=N1 | 0.748 |
| COC(=O)[C@@]1(Cc2ccc(OC)cc2)[C@H]2c3cc(C(=O)N(C)C)n(Cc4ccsc4Br)c3C[C@H]2CN1C(=O)c1ccccc1 | 0.968 |
| CCCCC(=C=CC[C@@H](O)c1ccc(OCCO)cc1)C[C@@H](O)c1ccccn1 | 0.681 |
| O=C1NC(=O)C2C1C=CC(C(O)c1cccc(O)c1)N2Nc1ccc(Cl)cc1Cl (stereo not given) | 0.33 |
| [N-]=[N+]=NCc1ccccc1C[C@]1(C(=O)NCc2ccccc2)N=C(c2ccc(OCCCO)cc2)O[C@H]1c1ccccc1CN=[N+]=[N-] | 0.735 |
| O=C1O[C@H](c2ccccc2)[C@H](c2ccccc2)N2[C@H]1[C@@H](C(=O)N1CCN(c3ncccn3)CC1)[C@]1(C(=O)Nc3ccccc31)[C@H]2c1ccc(O)cc1 | 0.753 |
| COC(=O)[C@@]1(Cc2ccc(F)cc2)[C@H]2c3cc(C(=O)N4CCCC4)n(CCO)c3C[C@H]2CN1C(=O)c1ccccc1 | 0.503 |
| O=C1NC(=O)C2C1C=CC(C(O)c1ccc(F)cc1)N2Nc1ccccn1 (stereo not given) | 0.691 |
| CC[C@H](C)C(=O)O[C@H]1CC[C@]2(C)C3=C(CCC2C1(C)C)[C@]1(C)CC[C@H]([C@H](C)CCCC(C)C)[C@@]1(C)CC3 (stereo not given in full) | -0.0017 |
| CCCC[C@H]1OB(O)C[C@H]2C1=C(COC)C[C@H]1C(=O)C=CC(=O)[C@H]12 | -0.183 |
| CCCCCCCCCCC(O)C1C=CC2C(=O)N(C)C(=O)C2N1N1CCCCC1 (stereo not given) | -0.377 |
| C=CC[C@]1(C(=O)NCCCOC)N=C(c2ccc(OCCCO)cc2)O[C@H]1c1ccccc1 | 0.812 |
| CC1CC/C=C\[C@H]2OC34C=CCN(c5ccc(Cl)cc5)C(=O)[C@H]3N(CCCO)C(=O)[C@]4(C)C2C(=O)O1 (stereo not given in full) | 0.784 |
| C=C(CC1([C@@H](NP(=O)(c2ccccc2)c2ccccc2)[C@H]2C[C@@H]2CCN(C(=O)OCC)S(=O)(=O)c2ccc(C)cc2)CC1)c1ccccc1 | 0.963 |
| COCC1=C([C@H](O)CCc2ccccc2)[C@H](CO)n2c(=O)n(-c3ccccc3)c(=O)n2C1 | -0.442 |
| COC(=O)c1ccc([C@H](NC(=O)c2ccccc2)[C@]2(C)C[C@H]2C2CCCCC2)cc1 | 0.543 |
| COCCOC(=O)N1C(=O)[C@@]2(c3cc(C#CC4=CCCCC4)ccc31)[C@H](c1ccccc1OCCO)N1[C@H](c3ccccc3)[C@H](c3ccccc3)OC(=O)[C@H]1[C@@H]2C(N)=O | -0.0123 |

| SMILES | composite z-score |
| --- | --- |
| C=CCC(OC(C)=O)[C@@H]1[C@@H](N(Cc2cc3ccccc3o2)C(=O)Cc2ccc(OC)cc2)c2cc(OCCCO)ccc2N1C(=O)Cc1ccc2ccccc2c1 (stereo not given in full) | 0.402 |
| COc1ccc([Si](C)(C)[C@H]2[C@H](CCO)O[C@@]3(C(=O)N(Cc4ccccc4)c4ccc(N(C=O)c5ccccc5)cc43)[C@@H]2C)cc1 | 0.717 |
| CC(C)CNC(=O)[C@@H]1c2ccccc2C(=O)N(Cc2ccccc2Cl)[C@H]1c1ccc(CO)cc1 | -0.261 |
| CCCCNC(=O)c1ccc(C#C[Si](C)(C)C)c(OC(C)=O)c1 | -0.175 |
| COc1cc2c(cc1O)C(c1ccc(CN3CCCC3)cc1)N(Cc1cccc(OC(F)(F)F)c1)CC2 (stereo not given) | 0.771 |
| C=CCOC(=O)[C@H]1[C@@H]2C(=O)O[C@@H](c3ccccc3)[C@@H](c3ccccc3)N2[C@@H](c2ccc(OCCOC(=O)[C@H]3C[C@H]4C(=O)NCC(=O)N4[C@H]3c3ccc(O)cc3)cc2)[C@]12C(=O)Nc1ccc(I)cc12 | 0.163 |
| NC(=O)N1C(=O)C2C(C1=O)C1C=C(CCCO)C2C(c2ccc(CN3CCCC3)cc2)N1Cc1cccc(OC(F)(F)F)c1 (stereo not given) | 0.0639 |
| C=C(CCCC)C(=O)CC[C@H](OC(C)=O)c1ccccc1OCCO | 0.326 |
| C=CCC(OC(C)=O)[C@@H]1[C@@H](N(Cc2cccc3ccccc23)C(=O)c2ccc(-c3ccccc3)cc2)c2cc(OCCCO)ccc2N1C(=O)c1ccc2ccccc2n1 (stereo not given in full) | 0.192 |
| COC(=O)[C@@]1(Cc2ccccc2)[C@@H]2[C@@H](CC(=O)[C@H]2CC(=O)C(=O)N(C)C)CN1C(=O)c1ccccc1 | 0.579 |
| COCCOC(=O)N1C(=O)[C@@]2(c3cc(C#Cc4ccc(OC)cc4)ccc31)[C@H](C(=O)Nc1nc3ccccc3s1)[C@H]1C(=O)O[C@H](c3ccccc3)[C@H](c3ccccc3)N1[C@@H]2c1ccccc1OCCO | 0.545 |
| CCc1cccc(NC(=O)O[C@H]2[C@H](OC(=O)Nc3ccc4c(c3)OCO4)[C@H](OC(=O)Nc3ccc4c(c3)OCO4)[C@@H](OC)O[C@@H]2CO)c1 | 0.208 |
| C=C(COC)/C(=C/C[C@H](OC(=O)c1ccncc1)c1cccc(OCCO)c1)c1cnc2ccccc2c1 | 0.671 |
| COCCn1c(C(=O)N2CCCC2)cc2c1C[C@H]1CN(C(=O)c3ccccc3)[C@@](Cc3ccccc3)(C(=O)OC)[C@@H]21 | 1.03 |
| O=C1C2C=CC(C(O)C(c3ccccc3)c3ccccc3)N(Nc3ccccc3)C2C(=O)N1c1ccccc1 (stereo not given) | 0.876 |
| Cc1ccc(S(=O)(=O)N2[C@@H](c3ccccc3)C(C(=O)O)=CC[C@H]2c2ccc(C#N)cc2)cc1 | 1.04 |
| C=CCC(OC(C)=O)[C@@H]1[C@@H](N(Cc2cc3ccccc3o2)C(=O)c2ccc(-c3ccccc3)cc2)c2cc(OCCCO)ccc2N1C(=O)c1ccc2ccccc2n1 (stereo not given in full) | 0.593 |
